Here are results for 39 molecules from the supplement of paper PMC7411054.

SMILES strings stand for the structures. Structures can show the parent of a compound that is named as a salt. Unmarked numbers belong to inactive results.

The subject of one assay is A549-TUBA1B-RELA. Nature of the assay: phenotypically active (imaging signature differs from DMSO and reproducible) at any of 0.3-9 uM (binary (1 = active, 0 = inactive)); higher = active. The conditions noted are these: treatment time: 24 h. In a few lines: (§1)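 After 24 h at 0.3, 1, 3 or 9 µM, with four wells per treatment, fifteen gene-edited A549, HepG2 and WPMY1 reporter lines carrying BFP, GFP and RFP/FusionRed were imaged live. Each well's live-cell features were expressed relative to solvent control wells. Deviation required ≥3 of 4 wells past the 95th percentile of control Euclidean distances, and reproducibility a median replicate Pearson correlation over the 95th percentile of non-replicates. Phenotypic activity rested on both.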
For `CN1C(=O)CC(C)(c2ccccc2)C1=O` (stereo not drawn) [methsuximide], the phenotypically active was 0.

In the case of `O=C(NCCO)c1cc(C(=O)NCCO)cc(C(=O)NCCO)c1`, the phenotypically active is 0.

As to `CO[C@H]1C=CO[C@@]2(C)Oc3c(C)c(O)c4c(O)c(c5c(nc6cc(C)ccn65)c4c3C2=O)NC(=O)C(C)=CC=C[C@H](C)[C@H](O)[C@@H](C)[C@@H](O)[C@@H](C)[C@H](OC(C)=O)[C@@H]1C` [Rifaximin], the phenotypically active was 0.

Consider `N#Cc1ccc(C(c2ccc(C#N)cc2)n2cncn2)cc1` [Letrozole], for which the phenotypically active is 0.

In the case of `NC(=O)c1cccc(-c2cccc(OC(=O)NC3CCCCC3)c2)c1`, the phenotypically active was 0.

Regarding `O=C(Nc1cccnc1)c1cc(-c2ccnc(F)c2)ccc1OCc1ccccc1`, the phenotypically active was 0.

For the molecule `O=C(O)CCCC[C@@H]1SC[C@@H]2NC(=O)N[C@@H]21` [Biotin], the phenotypically active is 0.

Take `NS(=O)(=O)c1cc2c(cc1Cl)NC(C(Cl)Cl)NS2(=O)=O` (stereo not drawn) [trichlormethiazide]: the phenotypically active was 0.

For `CCn1c(=O)c2cc(C(N)=O)c(N)nc2n(C2CC2)c1=O`, the phenotypically active was 0.

Consider `CCCSc1nc2c(c(=O)n1-c1ccccc1)SCC2`, for which the phenotypically active is 0.

Take `COc1cc(C#N)ccc1S(=O)(=O)Nc1ccc2c(c1)cc(C)c(=O)n2C`: the phenotypically active was 0.

As for `CC(C)(C)NC[C@H](O)COc1nsnc1N1CCOCC1` [timolol], the phenotypically active is 0.

For `CC[N+](CC)(CC)CCC(O)(c1ccccc1)C1CCCCC1` (stereo not drawn) [tridihexethyl], the phenotypically active is 0.

In the case of `COC(=O)C1=CO[C@@H](O[C@@H]2O[C@H](CO)[C@@H](O)[C@H](O)[C@H]2O)[C@H]2[C@@H]1C(=O)C[C@@H]2C` [Verbenaline], the phenotypically active was 0.

In the case of `Nc1ncnc2c1ncn2[C@H]1O[C@@H](C(=O)N2CCN(CC(=O)Nc3cccc4c3CNC4=O)CC2)[C@H](O)[C@@H]1O`, the phenotypically active was 0.

In the case of `COc1ccc2cc(CCC(C)=O)ccc2c1` [nabumetone], the phenotypically active is 0.

For `CC(C)c1ccc2oc3nc(N)c(C(=O)O)cc3c(=O)c2c1` [Amlexanox], the phenotypically active is 0.

Consider `O=C(/C=C/N1C[C@H]2C[C@@H]1CN2c1ccccn1)c1ccccc1O`, for which the phenotypically active is 0.

Turning to `C#CCN(C)Cc1ccccc1` [pargyline], the phenotypically active was 0.

As to `Cc1nc2c(O)cccc2c(=O)[nH]1`, the phenotypically active is 0.

As for `CC(C)Cn1c(=O)n(C)c(=O)c2[nH]cnc21`, the phenotypically active is 0.

Regarding `COc1ccccc1OCC(O)CN1CCN(CC(=O)Nc2c(C)cccc2C)CC1` (stereo not drawn) [ranolazine], the phenotypically active was 0.

For `COC(=O)c1c(C)cc(OC(=O)c2c(C)cc(O)c(C=O)c2O)c(C)c1O` [Atranorin], the phenotypically active was 0.

In the case of `CC(C)NCCCC1(C(N)=O)c2ccccc2-c2ccccc21` [indecainide], the phenotypically active was 0.

For `O=C1c2ccccc2C(Cc2ccncc2)(Cc2ccncc2)c2ccccc21`, the phenotypically active is 0.

In the case of `CC1=NN(c2ccc(C(=O)O)cc2)C(=O)/C1=C\c1ccc(-c2cc(C)c(C)cc2[N+](=O)[O-])o1`, the phenotypically active was 0.

Regarding `CCCC(=O)Nc1ncnc2c1ncn2[C@@H]1O[C@@H]2COP(=O)(O)O[C@H]2[C@H]1OC(=O)CCC` [Dibutyryl-cAMP, sodium salt], the phenotypically active was 0.

Take `CCO[C@@H](Cc1ccc(OCCc2ccc(OS(C)(=O)=O)cc2)cc1)C(=O)O` [Tesaglitazar]: the phenotypically active was 0.

With `O=c1[nH]cnc2ccccc12`, the phenotypically active is 0.

Turning to `S=P(N1CC1)(N1CC1)N1CC1` [thiotepa], the phenotypically active is 0.

Turning to `C[C@](N)(Cc1ccc(O)c(O)c1)C(=O)O` [methyldopa], the phenotypically active was 0.

As to `CC1CCC(C(C)C)C(O)C1` [L-menthol], the phenotypically active was 0.

In the case of `CCCCC1=NC2(CCCC2)C(=O)N1Cc1ccc(-c2ccccc2-c2nnn[nH]2)cc1` [irbesartan], the phenotypically active was 0.

As for `CC(=O)Oc1ccccc1C(=O)O` [aspirin], the phenotypically active was 0.

For the molecule `CC(C(=O)O)c1ccc(C(=O)c2cccs2)cc1` (stereo not drawn) [suprofen], the phenotypically active was 0.

For the molecule `FC(F)OC(F)C(F)(F)F` (stereo not drawn) [desflurane], the phenotypically active is 0.

Consider `CC(C)NCC(O)c1ccc(NS(C)(=O)=O)cc1` (stereo not drawn) [sotalol], for which the phenotypically active was 0.

`COc1ccc(C(C)=O)c(O)c1` [2'-Hydroxy-4'-Methoxyacetophenone]: the phenotypically active was 0.

Consider `CC(=O)[C@H]1CC[C@H]2[C@@H]3CCC4=CC(=O)CC[C@]4(C)[C@H]3CC[C@]12C` [progesterone], for which the phenotypically active is 0.

The subject of the next assay is HepG2-ACTB-RAB5A. The description is as above. The settings on record: treatment time: 24 h. The method, boiled down:
as §1
As for `CN1C(=O)CC(C)(c2ccccc2)C1=O` (stereo not drawn) [methsuximide], the phenotypically active is 0.

On to `O=C(NCCO)c1cc(C(=O)NCCO)cc(C(=O)NCCO)c1`, for which the phenotypically active was 0.

For the molecule `CO[C@H]1C=CO[C@@]2(C)Oc3c(C)c(O)c4c(O)c(c5c(nc6cc(C)ccn65)c4c3C2=O)NC(=O)C(C)=CC=C[C@H](C)[C@H](O)[C@@H](C)[C@@H](O)[C@@H](C)[C@H](OC(C)=O)[C@@H]1C` [Rifaximin], the phenotypically active was 0.

In the case of `N#Cc1ccc(C(c2ccc(C#N)cc2)n2cncn2)cc1` [Letrozole], the phenotypically active was 0.

Take `NC(=O)c1cccc(-c2cccc(OC(=O)NC3CCCCC3)c2)c1`: the phenotypically active is 0.

`O=C(Nc1cccnc1)c1cc(-c2ccnc(F)c2)ccc1OCc1ccccc1`: the phenotypically active is 0.

`O=C(O)CCCC[C@@H]1SC[C@@H]2NC(=O)N[C@@H]21` [Biotin]: the phenotypically active is 0.

Take `NS(=O)(=O)c1cc2c(cc1Cl)NC(C(Cl)Cl)NS2(=O)=O` (stereo not drawn) [trichlormethiazide]: the phenotypically active was 0.

As for `CCn1c(=O)c2cc(C(N)=O)c(N)nc2n(C2CC2)c1=O`, the phenotypically active is 0.

Take `CCCSc1nc2c(c(=O)n1-c1ccccc1)SCC2`: the phenotypically active was 0.

`COc1cc(C#N)ccc1S(=O)(=O)Nc1ccc2c(c1)cc(C)c(=O)n2C`: the phenotypically active was 0.

Turning to `CC(C)(C)NC[C@H](O)COc1nsnc1N1CCOCC1` [timolol], the phenotypically active was 0.

For the molecule `CC[N+](CC)(CC)CCC(O)(c1ccccc1)C1CCCCC1` (stereo not drawn) [tridihexethyl], the phenotypically active was 0.

Regarding `COC(=O)C1=CO[C@@H](O[C@@H]2O[C@H](CO)[C@@H](O)[C@H](O)[C@H]2O)[C@H]2[C@@H]1C(=O)C[C@@H]2C` [Verbenaline], the phenotypically active was 0.

As for `Nc1ncnc2c1ncn2[C@H]1O[C@@H](C(=O)N2CCN(CC(=O)Nc3cccc4c3CNC4=O)CC2)[C@H](O)[C@@H]1O`, the phenotypically active is 0.

On to `COc1ccc2cc(CCC(C)=O)ccc2c1` [nabumetone], for which the phenotypically active was 0.

As for `CC(C)c1ccc2oc3nc(N)c(C(=O)O)cc3c(=O)c2c1` [Amlexanox], the phenotypically active was 0.

With `O=C(/C=C/N1C[C@H]2C[C@@H]1CN2c1ccccn1)c1ccccc1O`, the phenotypically active was 0.

Consider `C#CCN(C)Cc1ccccc1` [pargyline], for which the phenotypically active is 0.

With `Cc1nc2c(O)cccc2c(=O)[nH]1`, the phenotypically active was 0.

On to `CC(C)Cn1c(=O)n(C)c(=O)c2[nH]cnc21`, for which the phenotypically active is 0.

Consider `COc1ccccc1OCC(O)CN1CCN(CC(=O)Nc2c(C)cccc2C)CC1` (stereo not drawn) [ranolazine], for which the phenotypically active was 0.

Regarding `COC(=O)c1c(C)cc(OC(=O)c2c(C)cc(O)c(C=O)c2O)c(C)c1O` [Atranorin], the phenotypically active is 0.

Turning to `CC(C)NCCCC1(C(N)=O)c2ccccc2-c2ccccc21` [indecainide], the phenotypically active is 0.

For the molecule `O=C1c2ccccc2C(Cc2ccncc2)(Cc2ccncc2)c2ccccc21`, the phenotypically active was 0.

`CC1=NN(c2ccc(C(=O)O)cc2)C(=O)/C1=C\c1ccc(-c2cc(C)c(C)cc2[N+](=O)[O-])o1`: the phenotypically active is 0.

Regarding `CCCC(=O)Nc1ncnc2c1ncn2[C@@H]1O[C@@H]2COP(=O)(O)O[C@H]2[C@H]1OC(=O)CCC` [Dibutyryl-cAMP, sodium salt], the phenotypically active was 0.

For `CCO[C@@H](Cc1ccc(OCCc2ccc(OS(C)(=O)=O)cc2)cc1)C(=O)O` [Tesaglitazar], the phenotypically active is 0.

As to `O=c1[nH]cnc2ccccc12`, the phenotypically active was 0.

Take `S=P(N1CC1)(N1CC1)N1CC1` [thiotepa]: the phenotypically active was 0.

As to `C[C@](N)(Cc1ccc(O)c(O)c1)C(=O)O` [methyldopa], the phenotypically active was 0.

`CC1CCC(C(C)C)C(O)C1` [L-menthol]: the phenotypically active was 0.

Regarding `CCCCC1=NC2(CCCC2)C(=O)N1Cc1ccc(-c2ccccc2-c2nnn[nH]2)cc1` [irbesartan], the phenotypically active was 0.

`CC(=O)Oc1ccccc1C(=O)O` [aspirin]: the phenotypically active was 0.

For the molecule `CC(C(=O)O)c1ccc(C(=O)c2cccs2)cc1` (stereo not drawn) [suprofen], the phenotypically active was 0.

`FC(F)OC(F)C(F)(F)F` (stereo not drawn) [desflurane]: the phenotypically active is 0.

With `CC(C)NCC(O)c1ccc(NS(C)(=O)=O)cc1` (stereo not drawn) [sotalol], the phenotypically active is 0.

For `COc1ccc(C(C)=O)c(O)c1` [2'-Hydroxy-4'-Methoxyacetophenone], the phenotypically active is 0.

As to `CC(=O)[C@H]1CC[C@H]2[C@@H]3CCC4=CC(=O)CC[C@]4(C)[C@H]3CC[C@]12C` [progesterone], the phenotypically active was 0.
